# Compounds without any hit were thinned out: in the full panel of roughly 83,000, 20% have a hit.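 Cell lines were cultured in 96-well plates, exposed to a single compound concentration, and assessed for percent growth 48 hours later.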 Values without a mark were called inactive. Activity calls are given as the source filed them. How the source made its calls: active means growth percent below 10; inactive means the rest.
# Assays:
# Test in all cases: NCI-60 one-dose screen, 48 h (100 = growth as untreated, 0 = no growth, -100 = all killed)
# Details in all cases: 10 µM
# [1] = tested on: HT29 colon
# [2] = tested on: SNB-75 CNS
# [3] = tested on: SNB-19 CNS
# [4] = tested on: U251 CNS
# [5] = tested on: PC-3 prostate
# [6] = tested on: SK-MEL-5 melanoma
# [7] = tested on: UACC-62 melanoma
# [8] = tested on: LOX IMVI melanoma
# [9] = tested on: SK-MEL-28 melanoma
# [10] = tested on: SK-MEL-2 melanoma
# [11] = tested on: SN12C renal
# [12] = tested on: UO-31 renal
# [13] = tested on: ACHN renal
# [14] = tested on: CAKI-1 renal
# [15] = tested on: A498 renal
# [16] = tested on: CCRF-CEM leukemia
# [17] = tested on: MOLT-4 leukemia
# [18] = tested on: SR leukemia
# [19] = tested on: TK-10 renal
SMILES,growth [1],growth [2],growth [3],growth [4],growth [5],growth [6],growth [7],growth [8],growth [9],growth [10],growth [11],growth [12],growth [13],growth [14],growth [15],growth [16],growth [17],growth [18],growth [19]
COc1cc(-c2cc(/C=C/C(=O)c3ccc(F)c(F)c3)[nH]n2)cc(OC)c1OC,53.7%,56.7%,67.8%,41.5%,11.7%,75.6%,51.4%,55.9%,73.4%,83.1%,39.2%,61.2%,36.8%,6.42% (active),60.9%,33.3%,41%,44.3%,
O=C1/C(=C\c2ccc(Cl)cc2)CN(C(=S)Nc2ccccc2)C/C1=C\c1ccc(Cl)cc1,-77% (active),-36.3% (active),-72.9% (active),-97.7% (active),-55.6% (active),-73% (active),-70.4% (active),-80.1% (active),-60.3% (active),-28.4% (active),-52% (active),-95% (active),-86.8% (active),-17.6% (active),,-2.03% (active),5.1% (active),-15.1% (active),-60.5% (active)
CC/C(=C(/c1ccc(OCCN(C)C)cc1)c1ccc(OC(=O)CCCCC(=O)c2c(C)[nH]c(/C=C3\N=C(c4ccc[nH]4)C=C3OC)c2C)cc1)c1ccccc1,14.3%,42.3%,91.8%,43.5%,42.3%,36.4%,75.1%,14%,85.6%,69%,62.3%,45.4%,67.1%,47.6%,75.7%,,26.7%,45.3%,103%
COc1cc(-c2nn3c(/C=C4/C(=O)Nc5ccccc54)c(-c4ccc(C)cc4)nc3s2)cc(OC)c1OC,25.7%,18.3%,87.8%,65.2%,85.5%,12.2%,58.5%,44.1%,29.1%,65.9%,73.2%,73.1%,81.1%,64.6%,,67.4%,47.8%,26.5%,-18.7% (active)
Nc1c(C(=O)Nc2ccccc2)sc2nc3c(cc12)C(O)CCC3 (stereo not given),6.61% (active),36.6%,58.6%,23.9%,31.8%,42.4%,55.4%,47.5%,62.6%,37.8%,39.6%,49.4%,48.2%,41.4%,-10.1% (active),,11.9%,7.36% (active),69.8%
CS(=O)(=O)Nc1ccc(Nc2c3ccccc3nc3cc(N)ccc23)cc1,55.9%,38.8%,22.2%,3.29% (active),51.3%,5.37% (active),40.2%,23.4%,42.3%,25.1%,5.31% (active),28.6%,24.9%,19.9%,57.1%,,5.41% (active),8.53% (active),62.3%
N#Cc1cccc(OCc2nc(N)nc(N)c2-c2ccc(Cl)c(Cl)c2)c1,9.63% (active),51.7%,47.1%,22%,27.5%,22.4%,22.7%,15.5%,53.4%,42.8%,33.3%,33.6%,17.7%,10.5%,53.5%,,32.7%,18.1%,46.1%
CC/C(=C(/c1ccc(OCCN(C)C)cc1)c1ccc(OC(=O)CCCCCCCCC(=O)c2c(C)[nH]c(/C=C3\N=C(c4ccc[nH]4)C=C3OC)c2C)cc1)c1ccccc1,25.9%,64.7%,81.4%,43.5%,43%,29.3%,51.2%,20.8%,84.3%,95.6%,74.7%,62.2%,87.6%,47.1%,,23.5%,36.2%,47.8%,98%
Cc1cc(Cc2cc(C)c(O)c(C)c2)cc(C)c1O,88.1%,48%,66.6%,49.6%,75.1%,38.9%,53.2%,43.5%,70%,6.12% (active),65.3%,61.2%,72.1%,42.8%,97.5%,,22.8%,25.1%,77.5%
c1ccc(CO[C@H]2CO[C@H]3[C@@H]2OC[C@H]3OCc2ccccc2)cc1,107%,111%,101%,104%,90.6%,101%,95.9%,98.4%,105%,104%,102%,72.1%,101%,,110%,,95.2%,94.6%,101%
N=C(N)c1ccc(-c2ccc(-c3ccco3)o2)cc1,5.15% (active),22.2%,68.4%,53.5%,59.8%,76%,95.9%,56.9%,75.1%,108%,69.3%,55%,79.4%,54.5%,,60.7%,31.3%,-17.8% (active),109%
O=C(Nc1cccc(-n2cc(-c3ccncc3)c(-c3cc(O)cc(Cl)c3)n2)c1)c1cc(C(F)(F)F)cc(C(F)(F)F)c1,19.7%,52.7%,63.1%,37.2%,21.7%,64.5%,69.3%,10.5%,63.6%,57.8%,50.3%,49.1%,37.7%,58.5%,40.3%,,19.5%,3.15% (active),73%
COc1ccc(-c2nc(-c3nc4ccc(OC)cc4[nH]3)cc3c2[nH]c2ccccc23)cc1,17.4%,67.3%,37.5%,14.3%,25.8%,49.9%,50%,27.2%,47.7%,11.2%,20.7%,8.19% (active),31.9%,0.0135% (active),46.3%,11%,47.3%,33.6%,
CCOC(=O)N1C/C(=C/c2ccc(F)cc2)C(=O)/C(=C/c2ccc(F)cc2)C1,-58.8% (active),56.8%,39.6%,-65.6% (active),-25.3% (active),-59.7% (active),-56.8% (active),-84.5% (active),-37.4% (active),21.7%,-43.8% (active),-55.6% (active),-28% (active),-16% (active),,-1.18% (active),2.2% (active),-19.9% (active),2.65% (active)
O=C(Nc1ccc(CO)cc1)c1ccccc1Nc1ccnc(C(F)(F)F)c1,109%,87.8%,106%,95.4%,99.5%,107%,95.4%,92.2%,101%,123%,95.6%,81.5%,103%,95.8%,95.7%,89.7%,98.4%,82.9%,
COc1cc(-c2cc(-c3cc4c([nH]c5ccccc54)c(-c4cc(OC)c(OC)c(OC)c4)n3)cc(-c3ccccc3)n2)cc(OC)c1OC,44.4%,36.2%,66%,62.1%,48.3%,40.1%,40%,59.5%,62.5%,46%,54.6%,36.9%,62.8%,32.9%,54.5%,37.9%,18.5%,16.7%,
O=C(CCCCC[P+](c1ccccc1)(c1ccccc1)c1ccccc1)NC(COC(=O)C(Cl)Cl)(COC(=O)C(Cl)Cl)COC(=O)C(Cl)Cl,96.6%,103%,98.3%,97.1%,90.5%,92.4%,98%,102%,108%,100%,96.8%,94%,113%,107%,89.7%,,97.6%,88.8%,87.4%

# From PubChem BioAssay (NCI)
